Experimental findings from PubChem BioAssay (NCI) are described below.

Assay in all cases: NCI-60 one-dose screen, 48 h (100 = growth as untreated, 0 = no growth, -100 = all killed)
Common to all, as to settings: 10 µM unless noted

The subject of experiment [1] is SR leukemia.
Experiment [2] deals with RPMI-8226 leukemia.
Experiment [3] has as its system OVCAR-8 ovarian.
Experiment [4] concerns OVCAR-5 ovarian.
Experiment [5] relates to OVCAR-4 ovarian.
For experiment [6], the system named is SK-OV-3 ovarian.
In experiment [7] the test system is IGROV1 ovarian.
Experiment [8] has as its system OVCAR-3 ovarian.
Experiment [9] relates to HS 578T breast.
Experiment [10] has as its system NCI/ADR-RES ovarian.

Compounds without any hit were thinned out: in the full panel of roughly 83,000, 20% have a hit.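 Testing used 96-well plates and a 48-hour single-concentration exposure. Example: -40 means 40% of the starting cells died.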 Unmarked numbers belong to inactive results. Active and inactive are the calls of the source. The calls were made as follows: active = growth percent below 10; inactive = the rest.

In the case of `Cc1ccc(NC(=O)c2sc3nc(C)c(Br)c(C)c3c2N)cc1`, the growth in experiment [1] is 81.6%; in [2], 83.3%; in experiment [3], 39.7%; in experiment [4], 79.1%; in [5], 11.7%; in [6], 48.9%. Moreover, the growth was 51.8% in experiment [7], 67% in experiment [8], 31.8% in experiment [9] and 51.8% in experiment [10].
`O=C(c1ccccc1)c1ccc(C2CCCCC2)cc1`: the growth in [1] is 107%; in [2], 95.6%; in experiment [3] it was 97.8%; in experiment [4], 95.4%; in [5], 95.2%; in experiment [6] it was 91.6%. Moreover, the growth in experiment [7] is 100%; in experiment [8], 98.7%; in experiment [9] it was 103%; in experiment [10] it was 99.7%.
Take `CS(=O)(=O)c1ccc(-c2cnn3ccc(-c4cccc(S(=O)(=O)C5CC5)c4)nc23)cc1`: the growth was 49.3% in experiment [1]; 49.1% in experiment [2]; 43.7% in experiment [3]; 68.7% in experiment [4]; 67.9% in experiment [5]; 32.2% in [6]. Also, the growth in experiment [7] is 13.1%; in [8] it was 54.7%; in experiment [9] it was 45.5%; in [10], 71.8%.
For the compound `Clc1ccc2c(NC3CCC(N4CCOCC4)CC3)ccnc2c1` (stereo not given), the growth in experiment [1] was 55.2%; in experiment [2], 58.2%; in experiment [3], 69.1%; in experiment [4], 105%; in experiment [5] it was 56.7%; in [6] it was 81.5%. Besides, the growth in [7] was 131%; in experiment [8], 92.7%; in experiment [9], 83.8%; in experiment [10], 77.2%.
Take `Cc1nc2sc(C(=O)Nc3cccc4ccccc34)c(N)c2cc1C(O)c1ccccc1` (stereo not given): the growth in experiment [1] is -1.98% (active); in experiment [2], 0.145% (active); in [3], 5.13% (active); in experiment [4] it was 37.4%; in experiment [5], 60%; in [6], 8.83% (active). For the same compound, the growth is 14.4% in [7], -5.29% (active) in experiment [8], 8.1% (active) in experiment [9] and 2.93% (active) in experiment [10].
For the compound `COC(=O)c1cc(N=C2NC(=O)/C(=C/C=C/c3ccccc3)S2)ccc1O`, the growth in [1] is 27.5%; in experiment [2] it was 18.8%; in [3], 25.6%; in experiment [4], 71%; in [5], 58.9%; in experiment [6], 33.3%. The growth in [7] was 37.6%; in experiment [8] it was 18.7%; in experiment [9] it was 35.3%; in [10] it was 5.59% (active).
In the case of `COc1ccc(/C=C(\C#N)n2nnc3cc(Cl)ccc32)cc1`, the growth in [1] was 19%; in experiment [2], 8.04% (active); in experiment [3] it was 12.6%; in [4] it was -33.7% (active); in [5] it was 25.5%; in experiment [6] it was 44.4%. For the same compound, the growth is 3.88% (active) in experiment [7], -35.8% (active) in experiment [8], -8.59% (active) in experiment [9] and -11.6% (active) in [10].
With `CC/C(=C(/c1ccc(Cl)cc1)c1ccc(OCCN2CCCCC2)cc1)c1ccc(OC)cc1`, the growth in experiment [1] is -22.2% (active); in [2] it was -10.5% (active); in experiment [3] it was 65.9%; in experiment [4], 65.4%; in experiment [5], 69.3%; in experiment [6], 94.9%. The growth in experiment [7] was 80.5%; in experiment [8] it was 66.4%; in experiment [9], 85.3%; in [10], 71.8%.
For the compound `COc1ccc(CNc2c3ccccc3nc3ccccc23)cc1`, the growth is 6.96% (active) in experiment [1]; 15.8% in experiment [2]; 27.7% in [3]; 46.4% in experiment [4]; 40.3% in experiment [5]; 53.8% in experiment [6]. In addition, the growth in [7] was 27.2%; in experiment [8], 48.1%; in experiment [9], 58%; in experiment [10] it was 38.8%.
Consider `Nc1c(C(=O)Nc2ccncc2)sc2nc3c(cc12)C(O)CCC3` (stereo not given), for which the growth in [1] was 84.1%; in experiment [2] it was 89.3%; in experiment [3] it was 98.7%; in experiment [4], 97.2%; in experiment [5], 114%; in experiment [6], 98%. The growth in experiment [7] is 103%; in experiment [8], 119%; in experiment [9], 118%; in experiment [10], 105%.
Consider `CSc1nc2ccccc2cc1/C=C1/C=C(c2ccccc2)NC1=O`, for which the growth in experiment [1] is 27.4%; in [2], 81.9%; in [3], 82.5%; in experiment [4] it was 99.5%; in experiment [5], 84.7%; in experiment [6], 85.1%. In addition, the growth is 79.4% in experiment [7], 71.7% in [8], 80% in [9] and 76.2% in experiment [10].
As for `CCCCCCCC[C@@H]1N[C@@H](C(=O)OC)Cc2c1[nH]c1ccccc21`, the growth in [1] was 107%; in experiment [2], 95.4%; in [3] it was 98.6%; in [4], 89%; in experiment [5], 91.9%; in experiment [6], 101%. The growth in [7] was 82.9%; in [8], 101%; in experiment [9], 91.7%; in [10], 86.5%.
Regarding `COCCOc1cc2ncnc(N3CCN(c4ncc(S(=O)(=O)N5CCCCC5)cn4)CC3)c2cc1OCCOC`, the growth in [1] is 72.9%; in experiment [2], 90.2%; in [3] it was 97%; in [4], 114%; in experiment [5] it was 105%; in experiment [6] it was 123%. In addition, the growth in experiment [7] is 99.2%; in experiment [8], 114%; in [9] it was 114%; in [10] it was 97.6%.
